According to PubChem BioAssay (NCI):
The panel holds about 79,000 compounds, 15% with a hit somewhere; the sample as a whole holds those more often. A number with no mark means an inactive call. Calls of active or inactive are those of the source. No stated cut-off is given here; in the data, active means growth inhibition above about 70%; inactive means the rest.

Legend:
[1] = NCI Yeast Anticancer Drug Screen. Data for the rad50 strain (AID 155);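 further: 0% = growth of vehicle-only cultures of the same strain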; details: S. cerevisiae rad50 strain growth inhibition; at 50.0 µM; hits give high values
In short: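 A DNA repair-deficient yeast mutant serves as the test organism; compound-induced growth inhibition is calculated against vehicle-treated cells.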

[2] = NCI Yeast Anticancer Drug Screen. Data for the mec2-1 strain (AID 157); details: S. cerevisiae mec2-1 strain, at 50.0 µM, hits give high values
In short: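 Compounds were applied to mec2-1 yeast cells. Their growth was then compared with that of vehicle-treated cultures to give growth inhibition.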

[3] = NCI Yeast Anticancer Drug Screen. Data for the sgs1 mgt1 strain (AID 161);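 further: 0% = growth of cultures given vehicle only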; details: S. cerevisiae sgs1 mgt1 strain, at 50.0 µM, hits give high values
In short: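 Percent growth inhibition was derived by comparing compound-exposed mutant yeast with vehicle-exposed cultures. The strain carries alterations in DNA damage repair.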

[4] = NCI Yeast Anticancer Drug Screen. Data for the cln2 rad14 strain (AID 165);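 further: 0% = growth equal to vehicle treated cultures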; details: S. cerevisiae cln2 rad14 strain, at 50.0 µM, hits give high values
In short: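 Strain: cln2 rad14 yeast, altered in cell cycle control and DNA damage repair. Read-out: growth inhibition vs vehicle.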

[5] = NCI Yeast Anticancer Drug Screen. Data for the bub3 strain (AID 167); details: S. cerevisiae bub3 mutant strain, at 50.0 µM, hits give high values
In short: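 Inhibition values come from growth of compound-treated mutant yeast normalised to vehicle-treated controls.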

[6] = NCI Yeast Anticancer Drug Screen. Data for the mlh1 rad18 strain (AID 175); details: S. cerevisiae mlh1 rad18 strain growth inhibition; at 50.0 µM; hits give high values
In short: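 A repair-deficient yeast strain is exposed to test compound, and growth is scored relative to vehicle-treated controls.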

Row | Compound | growth inhibition [1] | growth inhibition [2] | growth inhibition [3] [%] | growth inhibition [4] | growth inhibition [5] | growth inhibition [6]
1 | CCCCCCCCCCCCP(=O)(O)O | -8.2% | -24.1% | -19.9 | -9.65% | 6.35% | -10.9%
2 | COc1ccc(/C=C2/C[N+](C)(C)C/C(=C/c3ccc(OC)cc3)C2=O)cc1 | 10.3% | 11.8% | -7.15 | 6.15% | 16.4% | -2.25%
3 | Nc1[nH]c(=S)[nH]c(=O)c1NS(=O)(=O)c1cccc([N+](=O)[O-])c1 | -14.1% | -10% | -22.1 | -18.2% | -11.4% | 12.8%
4 | O=C(C(c1ccccc1)C(F)(F)F)N1CCCC1 (stereo not given) | 7.4% | -7.8% | 5.05 | -13.3% | 13.8% | 0.6%
5 | Cc1ccc(C)c(N2C(=O)C(=O)C(c3nc4ccccc4s3)/C(=N/NC(=O)NN)C2=O)c1 (stereo not given) | 1.9% | 14.1% | -5.75 | -2.55% | -2.1% | -16.9%
6 | C1=C(c2ccccc2)N(c2ccccc2)N=C(c2ccccc2)C1 | 0.85% | -19.7% | 6 | -10.4% | -1.65% | 18.6%
7 | NCCCc1c(-c2ccccc2)nc(N)[nH]c1=O | -3.15% | -15% | -35.5 | -28.4% | -58% | -3.05%
8 | Cc1ccc2c(c1)-c1cc(C)ccc1C2 | 29.1% | 19.9% | 16.4 | 15% | 29.4% | -1.35%
9 | CC(N)c1ccc(OCCOc2ccc(C(C)(C)CC(C)(C)C)cc2)cc1 (stereo not given) | 98.9% (active) | 99% (active) | 42.7 | 97.7% (active) | 98.9% (active) | 99% (active)
10 | Oc1[nH]c2ccccc2c1N=NC(=S)Nc1ccccc1Cl | -8.2% | -2.3% | 46.5 | 36.2% | 21.8% | 26.2%
11 | CCCCSc1nc2ccc([N+](=O)[O-])cc2s1 | 40.6% | -4.2% | 37.5 | 2.1% | 4.45% | 12.9%
12 | O=[N+]([O-])c1ccc(N=Cc2ccccc2O)c(O)c1 | 21.9% | -4.05% | 2.75 | -8.55% | 20.8% | -2.05%
13 | COc1ccc(C[C@@H]2Cc3cc(OC)c(OC)cc3CN2C)cc1 | 27.4% | 4.6% | 19.6 | 5.65% | 10.9% | 21.4%
14 | COc1ccc(/C=C(\C#N)c2ccccc2NC(C)=O)cc1 | 6.9% | 7.4% | -2.95 | -42.8% | -10.5% | 19.8%
15 | O=C(O)c1cccn1-c1ccccc1 | -4.05% | -24.6% | -1.55 | -21.1% | -10.2% | -15.6%
16 | COC(CN1C=C(Sc2ccccc2)CC1)OC | 49.2% | 24.2% | 32.3 | 13% | 27.5% | 56.2%
17 | O=C(Nc1nc2c(ncn2C2OC(CO)C(O)C2O)c(=O)[nH]1)c1ccccc1 (stereo not given) | 2.45% | -26.9% | -20.2 | 11.6% | 12.7% | 15.6%
18 | CC1(C)Cc2[nH]c3ccccc3c(=O)c2-c2nc3ccccc3c(=O)n21 | -5.35% | 6.05% | 4.8 | -35.6% | -2.2% | -12.9%
19 | COc1ccc(OC)c(C(C)=O)c1 | -59% | -66% | -94 | 1.75% | -34.2% | -29.4%
20 | N#CCN1CCOCC1 | 31.5% | -1.55% | 4.45 | 15.2% | 10.2% | 27.1%

Row | Compound | growth inhibition [1] | growth inhibition [2] | growth inhibition [3] [%] | growth inhibition [4] | growth inhibition [5] | growth inhibition [6]
21 | O=C(O)/C(Cc1ccnc2ccccc12)=N\O | -1.35% | 2.7% | -15.4 | -0.05% | -22.7% | 0.4%
22 | Cc1ccc(C)n1-c1ccc(OCC(N)=O)cc1 | 16.3% | 16.1% | 12.7 | -15.7% | 12.6% | 13.9%
23 | CC12CC3OC3CC1CCC1C2CCC2(C)C1CCC21OCCO1 (stereo not given) | 16% | -32.7% | 3.6 | 3.15% | 23.1% | 22.6%
24 | COC(=O)C12C3C4C1C1C2C3C41C(=O)N(C(C)C)C(C)C (stereo not given) | 7.75% | -1.45% | -3.4 | -3.55% | 3.5% | -14%
25 | O=C1NC(=S)N(c2ccccc2)C1=O | -19.4% | -7.65% | -24.2 | -30.2% | -2.5% | -11.8%
26 | COc1cc(NCCCCCCN(C)C)c2ncccc2c1 | -17.4% | -21.2% | -3.1 | -19.4% | 5.8% | -14.8%
27 | O=C(c1ccccc1)N1C(c2ccccc2)C1(c1ccccc1)C1(c2ccccc2)SCCCS1 (stereo not given) | -17.6% | 14.7% | -13.4 | -61.6% | -0.1% | -1.25%
28 | Cc1ccc(N=Nc2c(O)c(C(=O)O)cc3ccccc23)c(S(=O)(=O)O)c1 | 12.3% | -8.35% | -7.5 | -45.2% | 5.9% | 26.4%
29 | COc1cccc(NC(=O)NC(C)(C)C)c1 | 8.2% | -16.1% | 1.2 | -42.1% | -0.7% | -0.05%
30 | CCCCCCOC(=O)C(C)(O)C(Cl)c1ccccc1 (stereo not given) | 3.95% | -0.45% | -5.4 | 3.9% | 9.3% | -10.2%
31 | CC1(C)CC(=O)C(C(CCC2CCCCC2=O)C2C(=O)CC(C)(C)CC2=O)C(=O)C1 (stereo not given) | 38.5% | 7.95% | 10 | 1.95% | 9.35% | 19.6%
32 | CCOc1ccc(C(C)(C)c2cc3c(cc2OC)OCO3)cc1 | -16.2% | -27.8% | -39.9 | -24.8% | -21.9% | -6.45%
33 | O=C1CSC2=NC3=C(COC/C3=C\c3ccc(F)cc3)C(c3ccc(F)cc3)N12 (stereo not given) | 16.6% | 28.3% | 41.9 | 21.2% | 30.1% | 31.2%
34 | O=C(NCc1cccnc1)C1COc2cc(-c3cc(=O)c4ccccc4o3)ccc2O1 (stereo not given) | -9.55% | -18.9% | -23.9 | -5.25% | -6.95% | -49%
35 | O=C1CC2COc3ccccc3C2=NN1c1ccccc1 (stereo not given) | 13.6% | 4.3% | 4.7 | 1.35% | -4.15% | 10.2%
36 | Nc1ccn(C2OC(COC(=O)C34CC5CC(CC(C5)C3)C4)C(O)C2O)c(=O)n1 (stereo not given) | -14.5% | 0.4% | -35.5 | -2.4% | -31.2% | 6.3%
37 | C=C[C@@]1(C)CC(=O)[C@]2(O)[C@@]3(C)[C@@H](O)CCC(C)(C)[C@@H]3[C@H](O)[C@@H](OC(C)=O)[C@@]2(C)O1 | 0.2% | -4.4% | -5.75 | 9.2% | -4.15% | -68%
38 | CCOC(=O)N/C=C/C(C)=O | -31.1% | -14.2% | -1.5 | -29.4% | -6.35% | -14.5%
39 | O=c1[nH]cc(C(F)(C(F)(F)F)C(F)(F)F)c(=O)[nH]1 | -21.9% | -18.9% | -24.6 | -4.25% | -25.3% | -36.8%
40 | C=CCOC(=O)CC(O)(CC(=O)OCC=C)C(=O)OCC=C | -3.4% | -17.9% | -11.8 | -35.5% | -6.4% | -12.2%
